Casp6 inh: human caspase-6 inhibitors, primary screen, biochemical, VEID-R110 fluorescence, single point, set 2. AID 686996, 2013. purified caspase-6, Z-VEID-R110 cleavage fluorescence. 350,000 tested, 0.53% active. P55212. inhibition, % at 12.5 µM;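 active means mean inhibition across replicates at least about 35%, with every replicate also reaching that limit, limit read from the data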;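 further: 0% = median of neutral control wells and 100% = no fluorescence left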
RAD52 anneal inh: RAD52 DNA annealing inhibitors, primary screen, biochemical, FRET, single point, set 2 | DNA repair protein RAD52 homolog (Homo sapiens), P43351 | recombinant RAD52 DNA annealing, FRET fluorescence | inhibition, % at 18.7 µM | 360,000 tested, 0.46% active | AID 651710, 2012;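 active means every replicate showing at least 50% inhibition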
AF4-AF9 inh: inhibitors of AF4 peptide binding to AF9, primary screen, biochemical, AlphaScreen, biotin-AF4 peptide, FLAG-AF9, single point | Protein AF-9 (Homo sapiens), P42568 | inhibition, % at 10 µM | 350,000 tested, 0.47% active;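 active means every replicate reaching a set inhibition limit, whatever the replicate mean, cut at about 25% in these data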;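 further: 0% = plate neutral control median and 100% = total signal loss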
miR-122 sensor: miR-122 Renilla sensor signal increase in Huh7, primary screen, miR-122 inhibitor project, cell-based, single point, plate reader; activation (reporter increase), % at 12.5 µM; AID 602342, 2012; 340,000 tested, 0.3% active; Huh7 miR-122 Renilla luciferase sensor, 48 h; neutral wells = 0, positive control = 100;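 active means mean replicate activation score at least 90 and every replicate individually at or above 90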;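 further: higher luciferase means less miR-122 activity so hits act as miR-122 inhibitors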
NSD2 inh: NSD2 histone methyltransferase inhibitors, primary screen, biochemical, AlphaScreen, single concentration, set 2 | inhibition, % at 12.5 µM | AID 743445, 2014 | Histone-lysine N-methyltransferase NSD2 (Homo sapiens), O96028 | 310,000 tested, 0.54% active | NSD2 peptide methylation, 120 min; in the data active means inhibition above about 50%
Target sequence (O96028 whole entry, looked up): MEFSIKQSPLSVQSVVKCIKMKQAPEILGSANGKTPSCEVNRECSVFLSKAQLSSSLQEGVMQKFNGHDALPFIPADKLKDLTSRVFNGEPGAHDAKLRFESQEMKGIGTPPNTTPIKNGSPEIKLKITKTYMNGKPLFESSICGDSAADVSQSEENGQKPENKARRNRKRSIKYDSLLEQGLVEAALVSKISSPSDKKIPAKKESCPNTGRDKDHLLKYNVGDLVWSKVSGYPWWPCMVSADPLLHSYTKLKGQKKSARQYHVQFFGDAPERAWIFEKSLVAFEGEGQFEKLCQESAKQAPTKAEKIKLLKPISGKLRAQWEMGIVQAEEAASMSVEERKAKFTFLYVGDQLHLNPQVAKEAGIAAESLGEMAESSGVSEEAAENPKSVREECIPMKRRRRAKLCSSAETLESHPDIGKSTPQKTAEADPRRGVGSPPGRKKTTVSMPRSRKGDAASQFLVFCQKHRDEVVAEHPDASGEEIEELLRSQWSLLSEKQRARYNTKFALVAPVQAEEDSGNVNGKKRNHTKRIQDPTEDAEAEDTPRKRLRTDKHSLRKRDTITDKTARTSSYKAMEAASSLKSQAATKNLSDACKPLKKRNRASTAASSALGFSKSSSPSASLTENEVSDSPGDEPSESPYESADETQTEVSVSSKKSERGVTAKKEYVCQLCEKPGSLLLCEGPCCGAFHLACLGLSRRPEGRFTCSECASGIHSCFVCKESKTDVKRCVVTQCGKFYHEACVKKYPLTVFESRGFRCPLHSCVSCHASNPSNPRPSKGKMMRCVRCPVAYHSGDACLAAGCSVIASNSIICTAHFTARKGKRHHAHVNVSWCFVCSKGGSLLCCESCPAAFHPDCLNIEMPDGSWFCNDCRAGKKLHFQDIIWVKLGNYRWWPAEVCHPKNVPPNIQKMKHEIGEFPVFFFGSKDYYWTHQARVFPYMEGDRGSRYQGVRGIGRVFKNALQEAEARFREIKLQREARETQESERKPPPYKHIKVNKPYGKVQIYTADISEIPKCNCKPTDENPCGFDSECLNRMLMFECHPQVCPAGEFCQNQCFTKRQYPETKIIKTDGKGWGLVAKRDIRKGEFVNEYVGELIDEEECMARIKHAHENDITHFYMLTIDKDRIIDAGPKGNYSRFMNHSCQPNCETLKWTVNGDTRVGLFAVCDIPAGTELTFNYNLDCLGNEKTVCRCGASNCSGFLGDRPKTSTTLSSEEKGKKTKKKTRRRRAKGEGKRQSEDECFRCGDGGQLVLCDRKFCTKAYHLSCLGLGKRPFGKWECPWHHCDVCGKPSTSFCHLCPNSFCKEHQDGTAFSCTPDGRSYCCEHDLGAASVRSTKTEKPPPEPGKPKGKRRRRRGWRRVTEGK
RAD52 DNA ctr: DNA-binding compounds via dye displacement, dose response, artefact control for RAD52 inhibitor project, biochemical, fluorescence polarization, cherry-pick; shares compounds with RAD52 anneal inh; 1,000 tested, 8% active; AC50, µM; Salmon sperm DNA/acridine orange FP displacement;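 active means fitted half-maximal concentration for signal loss at or below twice the highest dose tested, in every separate run, actives reach about 64 µM in these data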
* hit, by the source's call; i = inactive; ? = inconclusive; / = no result shown; [ ] = remark or other dose. Most compounds without a hit are left out; they make up all but 1.5% or so of the library.

SMILES	Casp6 inh	RAD52 anneal inh	AF4-AF9 inh	miR-122 sensor	NSD2 inh	RAD52 DNA ctr
COCCCNC(=O)[C@@]1(CCS(=O)(=O)c2ccccc2)COC(c2ccc(OCCCO)cc2)=N1	0.6	-13.5	-0.6	/	/	/
C[C@@H]1CCCCO[C@@H](CN(C)Cc2ccc(Cl)c(Cl)c2)[C@H](C)CN([C@H](C)CO)C(=O)c2cc(NS(=O)(=O)c3ccc(F)cc3)ccc2O1	1.9	-17.8	4.2	-15.5[16.7 µM]	/	/
CC1=CC(C)(C)N=C(Nc2nc(C)c3cc(C)cc(C)c3n2)N1	1.6	79.0*	12.4	3.6	12.7	i
Cc1cccc(-c2cc(N3CCCN(C)CC3)n3nccc3n2)c1	-45.1	102.8*	30.0*	-10.9	26.2	i
C[C@H]1CN([C@@H](C)CO)C(=O)Cc2cc(NC(=O)C3CCCCC3)ccc2O[C@@H]1CN(C)C(=O)Nc1ccccc1	-0.8	-2.8	-2.8	13.3[16.7 µM]	/	/
C[C@@H]1CN([C@H](C)CO)C(=O)c2cc(C#CCN(C)C)cnc2O[C@H]1CN(C)Cc1ccccc1	1.0	12.5	1.9	1.2[16.7 µM]	/	/
Cc1ccc(N2CC(C(=O)N3CCc4ccccc43)CC2=O)cc1 (configuration not stated)	5.6	0.8	-0.3	-4.3	/	/
O=c1c2c(-c3ccccc3)csc2nc2c3ccccc3c(NCCN3CCOCC3)nn12	-26.9	87.1*	12.3	/	-23.5	i
CC[n+]1c(C=C2C=C(C)OC(C)=C2)sc2ccccc21	/	58.7*	-0.1	-21.3	6.9	i
CCOC(=O)c1cnc2c(ccc3ccccc32)c1NCCCN(C)C	-10.7	96.4*	0.2	-2.4	-3.6	?
CC(C)NC(=O)N1CC(=O)N2[C@H](CO)[C@@H](c3ccc(/C=C/c4ccccc4)cc3)[C@H]2C1	2.2	1.0	16.3	/	/	/
CN(C)CCc1cc2c(c3c1ccc1ccccc13)OCO2	-18.5	99.9*	21.8	-4.3	48.3	36.6µM*
CN1c2ccc(Br)cc2[C@@H]2[C@@H](CCN2C(=O)C2CCCC2)[C@@H]1CO	2.5	5.0	7.2	/	/	/
CCC(=O)Nc1ccc2c(c1)OC[C@H](C)N(CCC(F)(F)F)C[C@H](C)[C@@H](OC)CN(C)C2=O	-1.4	4.8	0.2	/	/	/
CN(C)C(=O)c1cccc(-c2ccc([C@H]3[C@@H](CO)N(C(=O)C4CCCC4)[C@H]3C#N)cc2)c1	3.3	-47.3	-2.9	/	/	/
COC1=CC(=NCl)C=CC1=NCl	/	/	/	/	-10.0	/
CC1CCN(CCCNC(=O)c2cc3c(Cl)nc4ccccc4c3s2)CC1	-27.1	49.7	7.3	0.6	5.4	/
CCOC(=O)c1cnc2c(C)cc(C)cc2c1NCCCN1CCOCC1	-6.3	68.4*	3.1	0.5	1.5	i
CN(C)CCNC(=O)c1c(NC(=O)c2ccccc2)sc2c1CCCC2	-4.7	53.0*	9.9	-6.9	2.7	i
C[C@H](CO)N1C[C@H](C)[C@H](CN(C)C(=O)CCC(F)(F)F)OCCCC[C@H](C)Oc2ccc(N(C)C)cc2C1=O	2.6	7.9	2.3	1.1[16.7 µM]	/	/
CN(C)CCNC(=O)c1cc2c(s1)-c1ccc(Cl)cc1SC2	-89.8	81.2*	?	/	32.2	?
C[C@@H]1CN([C@@H](C)CO)C(=O)c2cc(-c3ccccc3F)cnc2O[C@@H]1CN(C)C(=O)c1cnccn1	1.3	-1.2	-3.3	7.7[16.7 µM]	/	/
O=C(NC(=S)Nc1ccccc1C(=O)O)c1cncc(Br)c1	1.4	-21.9	-5.0	-15.6	-3.2	/
CC(C)NC(=O)Nc1ccc2c(c1)C(=O)N([C@@H](C)CO)C[C@H](C)[C@H](CN(C)C)OCCCC[C@@H](C)O2	-1.8	7.2	0.0	8.0[16.7 µM]	/	/
COC(=O)c1ccc(/C=C/C(=O)OCC(=O)Nc2ncc(Cl)cc2Cl)cc1	0.4	-48.3	0.6	/	-0.7	/
SMILES	Casp6 inh	RAD52 anneal inh	AF4-AF9 inh	miR-122 sensor	NSD2 inh	RAD52 DNA ctr
COC(=O)C[C@@H]1CC[C@H]2[C@@H](COc3ccc(NS(C)(=O)=O)cc3C(=O)N2C)O1	/	/	/	25.0[16.7 µM]	/	/
C[C@H](CO)N1C[C@H](C)[C@@H](CN(C)Cc2ccc3c(c2)OCO3)OCCCC[C@H](C)Oc2ccc(NC(=O)Cc3ccccc3)cc2C1=O	/	/	/	24.0[16.7 µM]	/	/
CN(C)CCCNC(=O)C(=O)Nc1cc2c3c(c1)CC(=O)N3CCC2	-172.7	96.9*	6.5	-5.7	14.0	i
CCN1CCN(c2cc(C)c3cc(NC(=S)N4CCN(c5ccccc5)CC4)ccc3n2)CC1	-13.3	-13.9	5.4	5.9	-5.3	/
COc1ccccc1CNC(=S)Nc1ccc2nc(N3CCN(C)CC3)cc(C)c2c1	-1.2	77.1*	27.2*	0.3	/	i
CCN1CCN(c2cc(C)c3cc(NC(=O)c4cnccn4)ccc3n2)CC1	-11.7	59.2*	5.3	-8.5	/	i
CCOC(=O)c1c(-c2ccccc2)oc2ccc(OCC(O)CN(C)C)cc12 (configuration not stated)	-49.1	43.2	13.5	-12.7	7.5	i
CC=Cc1ccc2n(c1=O)C[C@@H]1[C@@H](CO)[C@H](C(=O)NC3CCCC3)N(C(=O)C3CC3)[C@H]21 (mixture of isomers)	0.7	4.9	1.0	/	/	/
CC(C)NC(=O)Nc1ccc2c(c1)C(=O)N([C@@H](C)CO)C[C@@H](C)[C@H](CN(C)C(=O)NC1CCCCC1)OCCCC[C@H](C)O2	5.9	-1.3	-2.0	-1.6[16.7 µM]	/	/
Cc1cc2[nH]c3c(c[n+](C)c4ccccc34)c2cc1C	-43.9	104.3*	17.8	/	14.8	8.46µM*
O=C(Nc1ccc(F)cc1)Nc1nnc(-c2ccccc2)o1	2.6	-10.5	0.3	-6.0	0.7	/
CC(=O)OCCc1[nH]c2ccccc2c1C	-2.8	-4.1	-10.0	/	/	/
COc1cc(OC)c(/C=N/n2c(C)nnc2C)c(OC)c1	/	/	/	1.6	1.1	/
CCN1CCN(CCNC(=O)c2ccc3nc(-c4cccc(C)c4)c(-c4cccc(C)c4)nc3c2)CC1	-84.4	68.1*	27.8*	0.0	30.6	i
O=C(NCCCCCCCN1CCCCCCC1)C(C1CCCCC1)C1CCCCC1	-96.7	81.8*	?	-4.4	5.9	i
CNc1ccc(Br)cc(C(=O)/C=C/c2cccc(Cl)c2Cl)c1=O	7.4	8.2	-4.0	/	8.3	/
Cc1ccc2nc3c(c(N)c2c1)CCN3C	1.5	41.7	-0.9	1.3	1.5	i
CCOc1cc(CNCCCN2CCOCC2)cc(Br)c1OCc1ccccc1Cl	-6.8	50.1*	18.8	-25.6	8.3	i
C[N+]1(CC(=O)NNc2c3ccccc3nc3ccccc23)CCOCC1	-2.7	101.0*	-8.2	/	10.7	9.04µM*
CN1CCN(CC(=O)Nc2nc(-c3c[nH]c4ccccc34)cs2)CC1	-46.8	95.5*	?	0.0	30.3	i
